The panel holds about 79,000 compounds, 15% with a hit somewhere; the sample as a whole holds those more often. Cut-off read from the data, not from the text of the source: active = growth inhibition above about 70%; inactive = the rest. Where a SMILES comes first, the peptide text is derived from it. [ ]: non-standard residue; d: D form. The star is where a group is joined. Cbz = O=C(OCc1ccccc1)*; Nva = CCC[CH](N)C(=O)O
How the values were obtained:
[1] = NCI Yeast Anticancer Drug Screen. Data for the rad50 strain (AID 155);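 note: 0% = growth of vehicle-only cultures of the same strain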; conditions: S. cerevisiae rad50 strain growth inhibition; at 50.0 µM; stronger effect = higher value
Method in brief: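 Genetically altered yeast (DNA repair pathway); compound treatment; growth inhibition vs vehicle ctrl.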

[2] = NCI Yeast Anticancer Drug Screen. Data for the mec2-1 strain (AID 157); conditions: S. cerevisiae mec2-1 strain, at 50.0 µM, stronger effect = higher value
Method in brief: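 Cells of the genetically defined mec2-1 yeast strain are incubated with test compound. Inhibition of growth is calculated against vehicle-treated controls.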

[3] = NCI Yeast Anticancer Drug Screen. Data for the sgs1 mgt1 strain (AID 161);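 note: 0% = growth of cultures given vehicle only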; conditions: S. cerevisiae sgs1 mgt1 strain, at 50.0 µM, stronger effect = higher value
Method in brief: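 Genetically altered yeast, compound exposure, growth inhibition relative to vehicle.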

[4] = NCI Yeast Anticancer Drug Screen. Data for the cln2 rad14 strain (AID 165);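 note: 0% = growth equal to vehicle treated cultures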; conditions: S. cerevisiae cln2 rad14 strain, at 50.0 µM, stronger effect = higher value
Method in brief: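 The screen exposed genetically defined yeast (cln2 rad14) to test compounds and scored growth inhibition relative to vehicle-treated controls.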

[5] = NCI Yeast Anticancer Drug Screen. Data for the bub3 strain (AID 167); conditions: S. cerevisiae bub3 mutant strain, at 50.0 µM, stronger effect = higher value
Method in brief: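 Yeast carrying a defined mutation is treated with each compound, and growth is compared with that of vehicle-exposed cells to give inhibition.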

[6] = NCI Yeast Anticancer Drug Screen. Data for the mlh1 rad18 strain (AID 175); conditions: S. cerevisiae mlh1 rad18 strain growth inhibition; at 50.0 µM; stronger effect = higher value
Method in brief: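 Compound-treated yeast growth, normalised to vehicle controls. Strain bears defined DNA repair mutations.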

Measured: growth inhibition

CN1CC(O)c2cc(N=NC(N)=O)c(O)cc21 (configuration not stated)
inactive: [1] -16.6% | [2] -9.5% | [3] -4.85% | [4] 5.85% | [5] -7.25% | [6] -2.45%

O=C(O)c1ccc(SSc2ccc(C(=O)O)cn2)nc1
inactive: [1] 9.9% | [2] 19.1% | [3] -13.3% | [4] -8.5% | [5] 6.7% | [6] 14.9%

CC(C)C1OCCOCCO1
inactive: [1] 9.45% | [2] -12.1% | [3] -18.5% | [4] -21.5% | [5] -9.4% | [6] 9.45%

c1cc2c3c(cccc3c1)-c1nc3ccccc3nc1-2
inactive: [1] -5.1% | [2] -21.4% | [3] -5.2% | [4] 4.05% | [5] 0.2% | [6] 19.8%

Cn1c(=O)cc2n(C)c3ccccc3n2c1=O
inactive: [1] 33.1% | [2] 18.6% | [3] 1.2% | [4] -5.9% | [5] 6.2% | [6] 5.8%

COc1cc(C2C(C(=O)O)=C(CO)Oc3cc4c(cc32)OCO4)cc(OC)c1OC (configuration not stated)
inactive: [1] -5.4% | [2] 7.35% | [3] -4.95% | [4] 1.1% | [5] -4.6% | [6] 4.25%

Cc1cccc(-n2c(CC#N)n[nH]c2=S)c1
inactive: [1] 21% | [2] -21.8% | [3] -0.4% | [4] 3.15% | [5] 5.2% | [6] 5.45%

CCN(CC)c1c(C)c(-c2ccccc2)oc(=O)c1Cl
inactive: [1] 0.3% | [2] -1.05% | [3] 3.7% | [4] 11.1% | [5] 6.85% | [6] 6.95%

COc1ccc(C(=O)c2ccccc2)c(OC(=O)Nc2c(Cl)cccc2Cl)c1
inactive: [1] -4.25% | [2] -23.9% | [3] 10.2% | [4] 1.05% | [5] -0.1% | [6] 22.6%

CN(C)S(=O)(=O)c1ccc(NC(=O)OC(C)(c2ccccc2)C2CCCCC2)cc1 (configuration not stated)
inactive: [1] 17.4% | [2] 2% | [3] 4.05% | [4] 7.75% | [5] 1.35% | [6] 4%

C=CCc1cc(N)ccc1O
inactive: [1] 15.9% | [2] 8.9% | [3] 11.8% | [4] 11.8% | [5] 11.7% | [6] 7.9%

O=C(Nc1ncnc2nc(-c3ccccc3)[nH]c12)c1ccccc1
inactive: [1] -30.1% | [2] -16.9% | [3] -5% | [4] -56.3% | [5] -6.65% | [6] 5.95%

CCCCc1ccccn1
inactive: [1] -9.1% | [2] 4.15% | [3] 14.1% | [4] -42.5% | [5] 7.4% | [6] 16.9%

C/C(=N/N(C)C)c1ccc(C)cc1
inactive: [1] 20.3% | [2] -5.75% | [3] 3.25% | [4] -26.9% | [5] 0.6% | [6] 12.5%

O=C1CCC(=O)N1Cc1ccccc1N=[N+]([O-])c1ccccc1CN1C(=O)CCC1=O
inactive: [1] -37.2% | [2] -14.7% | [3] 1.75% | [4] -0.55% | [5] -19.5% | [6] -15.9%

CCCC(NC(=O)OCc1ccccc1)C(=O)NC(CO)C(=O)O (configuration not stated) (Cbz-[Nva]-Ser-OH; configuration not given here)
inactive: [1] 24.6% | [2] 4.15% | [3] 9.05% | [4] 26.6% | [5] 8.25% | [6] 8.05%

CCc1cc2c(ccc3ccccc32)c2c1CCC2
inactive: [1] -11.6% | [2] -11.7% | [3] -1.8% | [4] -17.1% | [5] 5.3% | [6] 1.6%

c1ccc(Sc2nc(Sc3ccccc3)nc(Sc3ccccc3)n2)cc1
inactive: [1] -23.9% | [2] -16.4% | [3] -15.2% | [4] 17.9% | [5] -20.1% | [6] -31.7%

Nc1ccc(OCCc2c(N)nc(N)nc2N)cc1
inactive: [1] -1.2% | [2] 7.15% | [3] 12.4% | [4] -4.05% | [5] 22.7% | [6] 9.7%

C=C1CC(CCCCC2CC(=C)C(=O)O2)OC1=O (configuration not stated)
inactive: [1] 1.45% | [2] -15.8% | [3] -8.1% | [4] -104% | [5] -12.7% | [6] -24.6%

CS(=O)(=O)OC1CC/C=C\CCC1OS(C)(=O)=O (configuration not stated)
inactive: [1] 1.3% | [2] 14.5% | [3] 12.3% | [4] -9.35% | [5] -15.4% | [6] -15.6%

O=C(O)CNCCO
inactive: [1] -0.35% | [2] 7.75% | [3] 6.65% | [4] 0% | [5] 22.2% | [6] -0.25%

CN(C)CCC(=O)N1CCc2c([nH]c3ccccc23)C1c1cccnc1 (configuration not stated)
inactive: [1] -15.2% | [2] -34.6% | [3] -21.6% | [4] 6.55% | [5] 5.65% | [6] -40.5%

O=c1cc(-c2ccccc2)[nH]c2ncccc12
inactive: [1] -37.5% | [2] -48.6% | [3] -37.1% | [4] -9.4% | [5] -19.8% | [6] -65.8%

CCCCOC(=O)OCCOCCOC(=O)OC(C)C(=O)OCCCC (configuration not stated)
inactive: [1] -16.9% | [2] -22.4% | [3] -10.2% | [4] -21.3% | [5] 1.7% | [6] 10.8%

CCc1ccc(O[Si](C)(C)C)cc1
inactive: [1] 5.35% | [2] 3.25% | [3] -15.6% | [4] -25.4% | [5] -21.9% | [6] -3.9%

O=C(O)c1ccc(F)cc1F
inactive: [1] 6.25% | [2] -15.9% | [3] 11.3% | [4] -32.7% | [5] -3.75% | [6] 2.85%

CCOC(=O)C(=Cn1c(=S)[nH]c2cc(C)ccc21)C(=O)OCC
inactive: [1] -19.8% | [2] -39.1% | [3] -16.2% | [4] 13.6% | [5] 0.1% | [6] -11.8%

CC(=O)NNc1nc(C)c(C(/C=C/c2ccc(Cl)cc2)=N/NC(=S)NN)s1
inactive: [1] 34.1% | [2] 20.4% | [3] 45% | [4] 15.8% | [5] 11.8% | [6] 9.75%

O=C(O)C(CO)N=Cc1nc(-c2ccccc2)oc1O (configuration not stated)
inactive: [1] 0.2% | [2] 6.05% | [3] 12.4% | [4] 9.25% | [5] -6.25% | [6] -11.8%

CC(C)CCOC(=O)C(C)(O)C(Cl)c1ccccc1 (configuration not stated)
inactive: [1] 2.9% | [2] 2.55% | [3] -13.2% | [4] 1.35% | [5] 6.25% | [6] -6.95%

CC(Cc1ccco1)C(=O)O (configuration not stated)
inactive: [1] 9.2% | [2] 15.4% | [3] -0.3% | [4] -14% | [5] 1.9% | [6] -11.2%

Cc1c(C(=O)O)[nH]c(=O)[nH]c1=O
inactive: [1] 9.1% | [2] -20.4% | [3] 2.2% | [4] 11.5% | [5] -0.35% | [6] -12.1%

O=[N+]([O-])c1ccc(/C([O-])=C(\C(=S)Nc2ccccc2Cl)[n+]2ccccc2)cc1
inactive: [1] -7.5% | [2] 0.1% | [3] -6.95% | [4] -14.4% | [5] 2.35% | [6] 11.2%

COC(=O)N/N=C/c1cccc(C)n1
inactive: [1] -5.55% | [2] 2.05% | [3] -4.55% | [4] 0.7% | [5] -5.25% | [6] -11.6%

COc1cc(=O)cc2n(c1=O)CCC2
inactive: [1] -8.45% | [2] -5.05% | [3] -13.2% | [4] -28% | [5] 8.5% | [6] -2.25%

CC(C)CCOC(=O)N(C)c1ccccc1
inactive: [1] 9.3% | [2] 0.2% | [3] 10.3% | [4] -17.9% | [5] -24% | [6] -9.8%

O=C(Cc1ccccc1)c1ccc(N2CCOCC2)cc1
inactive: [1] 21.5% | [2] -19.2% | [3] 11.5% | [4] 13.2% | [5] 26.1% | [6] 25.7%

CC(C)Sc1nc2ccc(NC(=O)/C=C/C(=O)O)cc2s1
inactive: [1] 18.9% | [2] 8.65% | [3] 4.95% | [4] 14.1% | [5] 13.7% | [6] 12.1%

O=C(O)C1CC(Cl)C(Cl)CC1C(=O)O (configuration not stated)
inactive: [1] -2.9% | [2] -27.1% | [3] 0.85% | [4] 0.2% | [5] -19.2% | [6] -5.1%

COC(=O)c1cocc1C(=O)OC
inactive: [1] -13.9% | [2] -7.25% | [3] -3.75% | [4] -2.8% | [5] -15.3% | [6] -15.9%

CN(C)C(=O)c1ccc[n+](CC(=O)Nc2ccccc2)c1
inactive: [1] 0.7% | [2] -3.85% | [3] 13.1% | [4] -1.25% | [5] 4.05% | [6] -4.4%
